From the supplement of paper PMC6089552
Hit rate of the full screen: of about 3,200 compounds, about 300 (9.4%) showed activity. The full list was thinned out, with actives kept by preference.

Tested on: A673/TR/shEF
Experiment: cell viability (LOESS-normalised, relative to median of negative controls) (log2 ratio); higher = more viable cells (less compound effect), active = hit call of the paper (over 3 MAD below the median)
Conditions: treatment time: 72 h
Summary of the method: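 A673/TR/shEF Ewing sarcoma cells were plated at 1,500 per well in 384-well plates and cultured with or without doxycycline, added 24 h before compounds, to induce EWS-FLI1 shRNA knockdown. Library compounds at two or more concentrations, alongside DMSO controls, were applied for three days. Cell viability was measured by CellTiter-Glo luminescence on an Envision reader. Readings were LOESS-corrected per plate, divided by the median of negative controls and log2-transformed, and hits were wells lying at least three median absolute deviations from the median of all screened wells.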

[1] = 0.25 µM, library screen: screen1, EWS-FLI1 expression: high (no doxycycline)
[2] = 0.25 µM, library screen: screen1, EWS-FLI1 expression: low (doxycycline-induced shRNA knockdown)
[3] = 2.5 µM, library screen: screen1, EWS-FLI1 expression: high (no doxycycline)
[4] = 2.5 µM, library screen: screen1, EWS-FLI1 expression: low (doxycycline-induced shRNA knockdown)
[5] = 0.25 µM, library screen: screen2, EWS-FLI1 expression: high (no doxycycline)
[6] = 0.25 µM, library screen: screen2, EWS-FLI1 expression: low (doxycycline-induced shRNA knockdown)
[7] = 2.5 µM, library screen: screen2, EWS-FLI1 expression: high (no doxycycline)
[8] = 2.5 µM, library screen: screen2, EWS-FLI1 expression: low (doxycycline-induced shRNA knockdown)

Measured: cell viability (log2)

c1ccc(N=Nc2ccccc2)cc1
inactive: [1] 0.0795 | [2] 0.0179 | [3] 0.0868 | [4] 0.083

NC(=NCCCC(N)C(=O)O)N[N+](=O)[O-] (centres undefined)
inactive: [1] 0.0461 | [2] 0.0355 | [5] 0.174 | [6] -0.00505 | [3] 0.0987 | [4] 0.0962 | [7] 0.128 | [8] 0.0828

CN1C[C@@H](CO)C=C2c3cccc4[nH]cc(c34)C[C@@H]21
inactive: [1] 0.0549 | [2] 0.11 | [3] 0.076 | [4] 0.0565

NC(=O)CN1CC(O)CC1=O (centres undefined)
inactive: [5] 0.159 | [6] 0.0927 | [7] 0.0479 | [8] 0.0838

CC[C@@H]1/C=C/C=C/C[C@H](C)[C@@H](O)[C@](C)(O)C(=O)[C@H](C)[C@@H](O)[C@H](C)C(=O)[C@H](C)[C@@H](O)[C@H](C)/C=C/C(=O)O[C@H]2[C@@H](C)[C@@H](CC1)O[C@@]1(CC[C@@H](C)[C@@H](C[C@H](C)O)O1)[C@@H]2C
active: [5] -0.731 | [6] -0.205 | [7] -0.713 | [8] -0.154

NC(CCP(=O)(O)O)C(=O)O (centres undefined)
inactive: [5] 0.115 | [6] 0.0812 | [7] 0.106 | [8] 0.13

CC(C)(C#N)O[C@@H]1O[C@H](CO)[C@@H](O)[C@H](O)[C@H]1O
inactive: [1] 0.0597 | [2] 0.0616 | [3] 0.164 | [4] -0.0392

CC(C)NC(C)Cc1ccc(I)cc1 (centres undefined)
inactive: [5] 0.0787 | [6] 0.0338 | [7] 0.129 | [8] 0.0526

CCN1C[C@]2(COC)[C@H](O)C[C@H](OC)[C@]34C1[C@H]([C@H](OC)[C@H]23)[C@]1(OC(C)=O)[C@H]2[C@@H](OC(=O)c3ccccc3)[C@](O)(C[C@H]24)[C@@H](OC)[C@@H]1O
inactive: [1] 0.162 | [2] 0.0997 | [3] 0.181 | [4] 0.202

CCC(=O)C(CC(C)N1CCOCC1)(c1ccccc1)c1ccccc1 (centres undefined)
inactive: [1] 0.0298 | [2] 0.011 | [3] 0.0537 | [4] -0.074

CC[C@@H](C(=O)[C@@H](C)[C@@H](O)[C@H](C)[C@@H]1O[C@@H]([C@@H](CC)C(=O)O)CC[C@@H]1C)[C@H]1OC2(C=C[C@@H](O)[C@]3(CC[C@@](C)([C@H]4CC[C@](O)(CC)[C@H](C)O4)O3)O2)[C@H](C)C[C@@H]1C (some centres undefined)
inactive: [2] 0.0935 | [4] -0.123
active: [1] -0.101 | [3] -0.582

O=C(O)CF
inactive: [1] -0.0204 | [2] -0.0324 | [3] 0.103 | [4] 0.0882

COc1cc(CC(C)N)c(OC)cc1I (centres undefined)
inactive: [5] 0.14 | [6] 0.0726 | [7] 0.151 | [8] 0.083

O=C[C@H](Cl)[C@@H](O)[C@H](O)[C@H](O)CO
inactive: [5] 0.14 | [6] 0.0253 | [7] 0.0931 | [8] 0.107

NCC#Cc1ccccc1
inactive: [5] 0.139 | [6] -0.0046 | [7] 0.0226 | [8] 0.0206

O=C1c2ccccc2C(=O)c2ccccc21
inactive: [1] 0.0481 | [2] 0.0868 | [3] 0.203 | [4] 0.0785

c1ccc2c(c1)[I+]c1ccccc1-2
active: [5] -1.37 | [6] -0.118 | [7] -1.4 | [8] -0.388

COc1cc2c3cc1Oc1cc(ccc1O)C[C@H]1c4c(cc(OC)c(O)c4Oc4ccc(cc4)C[C@@H]3N(C)CC2)CCN1C
inactive: [1] 0.0853 | [2] 0.0939 | [3] 0.083 | [4] 0.276

CC1=C2[C@H]3OC(=O)[C@@H](C)[C@@H]3CC[C@@]2(C)C=CC1=O
inactive: [1] 0.0669 | [2] -0.0349 | [3] 0.0906 | [4] 0.0161

CCN(CC)C(=O)N[C@H]1C=C2c3cccc4[nH]cc(c34)C[C@H]2N(C)C1
inactive: [5] 0.144 | [6] 0.146 | [7] 0.172 | [8] 0.138

C=C(C)[C@@H]1C2OC(=O)C1[C@]1(O)CC3O[C@]34C(=O)O[C@H]2[C@]14C.CC(C)(O)[C@@H]1C2OC(=O)C1[C@]1(O)C[C@H]3O[C@]34C(=O)O[C@H]2[C@]14C (some centres undefined)
inactive: [5] 0.0987 | [6] 0.0228 | [7] 0.079 | [8] 0.0567

O=C(O)[C@@H]1CCN1
inactive: [5] 0.101 | [6] 0.092 | [7] 0.0671 | [8] 0.0609

O=C(O)C1C2CCC(O2)C1C(=O)O (centres undefined)
active: [3] -0.431 | [4] -2.19 | 25 µM, library screen: screen1, EWS-FLI1 expression: high (no doxycycline) -0.369 | 25 µM, library screen: screen1, EWS-FLI1 expression: low (doxycycline-induced shRNA knockdown) -2.13
inactive: 0.025 µM, library screen: screen1, EWS-FLI1 expression: high (no doxycycline) 0.136 | 0.025 µM, library screen: screen1, EWS-FLI1 expression: low (doxycycline-induced shRNA knockdown) 0.0328 | [1] 0.0769 | [2] 0.0235 | [5] 0.267 | [6] 0.0812 | [7] 0.105 | [8] -0.0306
